Values joined by “and” are separate entries in the source; they are usually repeats but may differ in a detail not shown here. Equal entries are not always repeated. Inconclusive results are not listed. Entries that show only a call come without a potency. Active and inactive are the calls of the source. The call rests on the fitted dose curve; in most records, active means well fitted cell-killing curve with a large enough effect in the repeat runs; inconclusive means weak or mixed curves, or effect the other way; inactive means flat fitted curve, though single readings scatter.
Potency means the concentration at half of the fitted maximal effect.

The nature of this experiment: Nuclear factor erythroid 2-related factor 2/antioxidant responsive element (Nrf2/ARE) small molecule agonists: qHTS cell viability counter screen in human keratinocytes (AID 1919968). Further: nearly all actives have a fitted effect of over 55% in size. Particulars: KeratinoSens HaCaT ARE cells viability, CellTiter-Fluor, 24 h; series mostly up to 92.4 µM. An excerpt:
U.S. Tox21 Program National Center for Advancing Translational Sciences [NCATS] Division of Preclinical Innovation [DPI] U.S. Environmental Protection Agency [EPA] National Institutes of Environmental Health Sciences [NIEHS] National Toxicology Program [NTP] U.S. Food and Drug Administration [FDA] Tox21 Assay Overview: Oxidative stress has been implicated in the pathogenesis of a variety of diseases ranging from cancer to neurodegeneration. The antioxidant response element (ARE) signaling pathway plays an important role in the amelioration of oxidative stress. The KeratinoSens (Givaudan, Switzerland) is an in vitro test method which quantifies luciferase induction as a measure of activation of Keap1-Nrf2-antioxidationt/electrophile response element (ARE) dependant pathway in HaCaT human keratinocytes stably transfected with a selectable plasmid. The KeratinoSens assay is a cell-based assay with a reporter cell line to detect potential skin sensitizers by their ability to induce the Nrf2/ARE-response. The activation of the report gene under culture conditions can be detected by ONE-Glo Luciferase Assay System (Promega, Madison, WI). This cell line has been used to screen the Tox21 10K compound library to identify agonists that induce oxidative stress. The cytotoxicity of the Tox21 compound library against the KS-ARE cell line was tested in parallel by measuring the cell viability using CellTiter- Fluor assay system (Promega, Madison, WI) in the same wells.
Tox21 Assay Protocol Summary: HaCaT derived cell line KeratinoSens were dispensed at 1,500 cells/5uL/well in 1536-well white wall/solid bottom plates using a Multidrop Combi (ThermoFisher Scientific, Waltham, MA) dispenser. After the assay plates were incubated at 37 C/5% CO2 for 5 h, 23 nL of compounds dissolved in DMSO, positive controls or DMSO only was transferred to the assay plate by a pintool workstation (Kalypsys, San Diego, CA). The plates were incubated at 37 C/5% CO2 for 23 h, followed by addition of 1uL/well of CellTiter-Fluor reagent into the assay plates using a Flying Reagent Dispenser (Aurora Discovery, San Diego, CA) for cell viability readout that measures cytotoxicity. After 1 h incubation at 37 C/5% CO2 the fluorescence intensity was measured using a ViewLux (PerkinElmer, Shelton, CT) plate reader.
On the technique in general: Quantitative high-throughput screening tests each substance at several concentrations.
As for `COCCOCCOCCO`, the Potency entry was “inactive”.

For `C1CNCCN1`, the Potency result was “inactive”.

Consider `c1ccc2n[nH]nc2c1`, for which the Potency result was “inactive”. As for `CC(O)(P(=O)(O)O)P(=O)(O)O`, the Potency entry was “inactive”. Consider `Oc1ccc(Cl)cc1Cc1cc(Cl)ccc1O`, for which the Potency is 27.8 µM (active) and 61.1 µM (active). Under `CCCCC(CC)COC(=O)C(C#N)=C(c1ccccc1)c1ccccc1` (stereo not given) stands “inactive”; under `COc1cc(OC)c(C(=O)CCCN2CCCC2)c(OC)c1`, “inactive”. With `O=C(O)C(=O)O` the entry was “inactive”; with `CC/C(=C(\c1ccccc1)c1ccc(OCCN(C)C)cc1)c1ccccc1`, 24.3 µM (active) [middle of 5 runs]; with `O=C1NC(=O)c2ccccc21`, “inactive”. Under `Nc1ccc(S(=O)(=O)Nc2nccs2)cc1` stands “inactive”; under `CC(O)COc1ccccc1` (stereo not given), “inactive”.

For the compound `Cc1cc(C2(c3cc(C)c(O)cc3C)OS(=O)(=O)c3ccccc32)c(C)cc1O`, the Potency was 21.7 µM (active) and 19.3 µM (active). With `COc1ccc(CN(CCN(C)C)c2ccccn2)cc1` the entry was “inactive”; with `CCCCCC(=O)O`, “inactive”; with `CN(C)CCN(Cc1cccs1)c1ccccn1`, “inactive”.

For the compound `CC1=CC(C)(C)Nc2ccccc21`, the Potency entry was “inactive”. Turning to `ClC1=C(Cl)C(Cl)(Cl)C(Cl)=C1Cl`, the Potency entry is “inactive”. Under `N#Cc1ccccc1` stands “inactive”; under `O=C(O)CCCC(=O)O`, “inactive”.

With `C[Si](C)(C)O[Si](C)(C)C`, the Potency result is “inactive”. With `CCCC[P+](CCCC)(CCCC)CCCC` the entry was “inactive”. With `O=C(CC(C(=O)OC1CCCCC1)S(=O)(=O)O)OC1CCCCC1` (stereo not given) the entry was “inactive”; with `CCCCCCCC(=O)O`, “inactive”; with `C=C(C)C(=O)OCC(C)C`, “inactive”. For `COCCc1ccc(OCC(O)CNC(C)C)cc1` (stereo not given), the Potency result was “inactive”. Turning to `O=C(O)CCCCC(=O)O`, the Potency entry was “inactive”. With `O=C(OCc1ccccc1)c1ccccc1` the entry was “inactive”; with `CNC(=S)N(C)C`, “inactive”; with `CC(=O)CC/C=C(\C)CCC=C(C)C`, “inactive”. Under `O=C(O)CCCC[C@@H]1SC[C@@H]2NC(=O)N[C@@H]21` stands “inactive”; under `CC(CCl)OP(=O)(OC(C)CCl)OC(C)CCl` (stereo not given), “inactive”; under `CCO[Si](CCCN)(OCC)OCC`, “inactive”. Under `CCCCCCCCCCCCCCCCCC(=O)OCC(O)CO` (stereo not given) stands “inactive”; under `OC[C@@H](O)[C@@H](O[C@@H]1O[C@H](CO)[C@H](O)[C@H](O)[C@H]1O)[C@H](O)[C@@H](O)CO`, “inactive”. As to `C[C@H]1C[C@H]2[C@@H]3CCC4=CC(=O)C=C[C@]4(C)[C@@]3(F)[C@@H](O)C[C@]2(C)[C@@]1(O)C(=O)CO`, the Potency entry was “inactive”. Under `OB(O)O` stands “inactive”. With `O=C(O)C1=NN(c2ccc(S(=O)(=O)O)cc2)C(=O)C1`, the Potency entry is “inactive”. As for `CC(=O)Nc1ccc(CC(=O)O)cc1`, the Potency result was “inactive”.

As for `NC(=O)c1ncn([C@@H]2O[C@H](CO)[C@@H](O)[C@H]2O)n1`, the Potency result was “inactive”.
